Results on 99 compounds are retold here after PubChem BioAssay AID1903 (Southern Research Specialized Biocontainment Screening …, 2009).

The structures appear in SMILES notation. Among all 310,000 compounds or so, about 1,200 (0.39%) were called active. How the calls were made is not given here. Only a sample is shown. Entries with a potency or affinity are not part of this list.

As a reminder, the inhibition is the drop in the measured response relative to a control, in per cent.

Large T antigen (Simian virus 40), sequence (P03070 whole entry, looked up): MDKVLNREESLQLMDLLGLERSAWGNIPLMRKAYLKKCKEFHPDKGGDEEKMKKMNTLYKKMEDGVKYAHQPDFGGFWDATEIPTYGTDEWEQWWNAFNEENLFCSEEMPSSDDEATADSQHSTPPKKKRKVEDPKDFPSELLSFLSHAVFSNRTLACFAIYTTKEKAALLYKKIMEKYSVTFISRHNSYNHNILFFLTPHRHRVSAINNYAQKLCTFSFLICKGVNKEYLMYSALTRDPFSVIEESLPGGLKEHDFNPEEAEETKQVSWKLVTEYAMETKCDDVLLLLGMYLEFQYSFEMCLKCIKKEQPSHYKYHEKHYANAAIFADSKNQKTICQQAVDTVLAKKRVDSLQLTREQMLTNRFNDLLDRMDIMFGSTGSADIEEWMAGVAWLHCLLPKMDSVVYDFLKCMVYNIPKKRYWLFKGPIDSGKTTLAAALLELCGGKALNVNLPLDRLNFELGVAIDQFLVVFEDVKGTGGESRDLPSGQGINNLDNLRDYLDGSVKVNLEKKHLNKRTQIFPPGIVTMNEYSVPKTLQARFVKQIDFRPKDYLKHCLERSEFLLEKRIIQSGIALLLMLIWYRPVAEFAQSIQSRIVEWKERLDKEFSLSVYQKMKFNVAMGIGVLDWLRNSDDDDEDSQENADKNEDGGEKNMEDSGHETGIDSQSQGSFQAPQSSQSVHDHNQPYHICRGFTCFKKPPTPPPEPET

The assay addresses Large T antigen (Simian virus 40) (UniProt P03070). The assay can be described thus: SV40 large T antigen inhibitors, biochemical (AID 1903). As to conditions: SV40 large T antigen ATPase/helicase inhibition assay; at 20 µM; stronger effect = higher value.
Turning to `Cc1ccc(S(=O)(=O)/C(C#N)=C/c2c(N3CC(C)OC(C)C3)nc3c(C)cccn3c2=O)cc1` (centres undefined), the inhibition is 23.9% (inactive). Under `COc1cc2c(cc1OC)CN(C(=O)/C=C/c1cc(OC)c(OC)c(OC)c1)CC2` stands 7.46% (inactive); under `O=C(N/N=C\c1ccc(OC(=O)c2ccco2)cc1)c1ccc(Cl)cc1`, 11.3% (inactive); under `O=C(N/N=C/c1ccc(OC(=O)c2ccco2)cc1)c1ccncc1`, 15.9% (inactive). For `C=CCc1ccccc1OCC(O)Cn1ccnc1C` (centres undefined), the inhibition is 10.2% (inactive). The result for `O=c1ccc2cc3c4c(c2o1)CCCN4CCC3` reads 3.45% (inactive); that for `CC(C)c1cc(=O)oc2c3c4c(cc12)CCCN4CCC3`, 4.43% (inactive); that for `CCc1ccc(NC(=O)[C@H](NC(=O)[C@@H]2Cc3ccccc3CN2)c2ccccc2)cc1`, 7.36% (inactive). The result for `CCCc1c(C(=O)N/N=C/C(C)=C/c2ccccc2)nnn1-c1nonc1N` reads 15.4% (inactive); that for `O=C(Cn1nnc(-c2ccc(NC(=O)c3ccccc3F)cc2)n1)NCc1ccc(F)cc1`, 16.3% (inactive). The result for `CCc1nnc(NC(=O)Cn2c(=O)oc3ccccc32)s1` reads 1.21% (inactive); that for `CCCc1nnc(NC(=O)Cn2c(=O)oc3ccccc32)s1`, 3.95% (inactive). Consider `N/C(=N\NS(=O)(=O)c1ccccc1)c1ccccn1`, for which the inhibition was 16.4% (inactive).

Consider `Cc1nnc(NC(=O)CSc2nnc(C)n2Cc2ccccc2)s1`, for which the inhibition was -83.7% (inactive). The result for `COc1ccc(OC(=O)Nc2ccc([N+](=O)[O-])cc2OC)cc1` reads 0.1% (inactive); that for `COC(=O)Nc1ccc([N+](=O)[O-])cc1OC`, 3% (inactive). On to `COc1cccc(/C=N/Nc2ncnc3c2ncn3Cc2ccccc2)c1O`, for which the inhibition was 18.1% (inactive).

`Oc1cccc(/C=N/Nc2ncnc3c2ncn3Cc2ccccc2)c1`: the inhibition is 10.2% (inactive). Under `CCc1nn(CC(=O)N2CCC(C(N)=O)CC2)c(=O)c2cc3occc3n12` stands 5.76% (inactive); under `CCCCC(=O)N1C/C=C\[C@H](c2ccc(OC)cc2)N(Cc2ccc(F)cc2)C(=O)[C@@H]1C`, -1.49% (inactive); under `Cc1c(C(=O)OCC(=O)NCc2ccccc2)oc2ccccc12`, 13.4% (inactive). Under `COC(=O)c1ccccc1NC(=O)c1cnn2c(C)cc(C)nc12` stands -5.22% (inactive); under `COc1ccc(/C=C/c2nc3ccccc3c(=O)n2-c2cccc(C(=O)O)c2)cc1`, 12.5% (inactive).

On to `CCn1c(/C=C/c2ccc(O)cc2)nc2ccccc2c1=O`, for which the inhibition is 26.9% (inactive). The result for `CCn1c(/C=C/c2cc(Br)ccc2O)nc2ccccc2c1=O` reads 27% (inactive); that for `O=C(O)c1ccc(-n2c(/C=C/c3ccccc3)nc3ccccc3c2=O)cc1`, 13.9% (inactive). The result for `CC(C)c1ccc(NC(=O)CSc2nc(-c3ccccc3F)nc3nc[nH]c23)cc1` reads 3.55% (inactive); that for `CCOc1ccc(CCNC(=O)CCC(=O)Nc2ccc3nc(N4CCN(C)CC4)cc(C)c3c2)cc1OCC`, 2.93% (inactive); that for `O=C(CCl)N1c2ccccc2CCc2ccccc21`, 8.1% (inactive). Turning to `O=C(CN1CCCCC1)N1c2ccccc2CCc2ccccc21`, the inhibition was 0.59% (inactive). Consider `Cc1cc(NS(=O)(=O)Cc2ccccc2)no1`, for which the inhibition is 3.2% (inactive). Under `CCCN(C(=O)c1ccc(N(C)S(=O)(=O)c2ccc(C)cc2)cc1)C1CCS(=O)(=O)C1` (centres undefined) stands 11% (inactive); under `Cc1ccc(C)c(NS(=O)(=O)c2ccc(OCC(=O)N3CCOCC3)cc2)c1`, 4.78% (inactive). The result for `COc1cc(C(=O)OCCN2CCCCC2)ccc1O` reads 29.6% (inactive); that for `COc1cc(C(=S)N2CCCCC2)ccc1O`, 29.3% (inactive); that for `O=C(NCCOc1ccccc1)C1CCC(=O)N(CCc2ccccn2)C1` (centres undefined), 5.44% (inactive).

Consider `CN(C)c1ccc(C2/C(=C(/O)c3ccc(Br)cc3)C(=O)C(=O)N2C)cc1` (centres undefined), for which the inhibition was 8.15% (inactive). Regarding `CC(C)C[C@H](NC(=O)[C@@H]1Cc2c([nH]c3ccccc23)C2c3ccccc3C(=O)N21)C(=O)NCC1CCCO1` (some centres undefined), the inhibition is 8.64% (inactive).

In the case of `Cc1ccc(/C=C2\CCOC2=O)cc1`, the inhibition was 10.9% (inactive). Regarding `O=C1OCC/C1=C\c1ccccc1`, the inhibition is 6.44% (inactive). The result for `CC(NC(=O)c1cc(S(=O)(=O)N2CCCC2)cn1C)c1ccccc1` (centres undefined) reads 5.41% (inactive); that for `CN1C(C(=O)NCCc2cccs2)CC2Cn3c(nc4ccccc43)C21` (centres undefined), 21.1% (inactive); that for `Cc1cc2cc3c(=O)[nH]c(=O)[nH]c3nc2cc1C`, -1.5% (inactive). Under `Cc1ccc2cc3c(N)c4c(C)ccc(C)c4nc3nc2c1` stands 1.71% (inactive); under `Nc1[nH]nc2nc3ccccc3cc12`, 36% (inactive). Under `CCc1ccc2nc(N)sc2c1` stands 9.15% (inactive); under `CC1(C)Cc2nc3n[nH]c(N)c3cc2CO1`, -1.93% (inactive); under `CCc1ccc2nc3nc(C)cc(C)c3c(N)c2c1`, 17.6% (inactive).

On to `CCn1cc(CNC(=O)c2cc(-c3ccccc3OC)nc3ccccc23)c(C)n1`, for which the inhibition is 4.15% (inactive). The result for `O=C(c1ccc(Cl)cc1)c1oc2ccccc2c1CS(=O)(=O)c1ccccc1` reads 1.36% (inactive); that for `c1ccc(Oc2ccc3ccccc3n2)cc1`, 7.16% (inactive). The result for `COc1ccc(N(CC(=O)N2CCOCC2)S(C)(=O)=O)cc1OC` reads 4.22% (inactive); that for `CCCCn1c(=O)[nH]c(=O)c2c(C(=O)OCC)cc(-c3cccs3)nc21`, 4.89% (inactive); that for `Cc1cc(NC(=O)c2cc(C(C)C)on2)nn1Cc1ccc(Cl)cc1`, -0.65% (inactive). `COC(=O)c1[nH]c2cccc(OC)c2c1NC(=O)CCN1CCSCC1`: the inhibition is 2.77% (inactive).

Turning to `CCN(CC)C(=O)C1CCC(CNS(=O)(=O)c2cccc3nsnc23)CC1` (centres undefined), the inhibition is 5.44% (inactive). The result for `COc1ccccc1C(=O)NCCC(=O)Nc1nc2ccccc2[nH]1` reads 10.6% (inactive); that for `CCOC(=O)/C(C#N)=C1/C(=O)N(Cc2ccccc2)c2ccccc21`, 11% (inactive); that for `CCCCN1C(=O)/C(=C(/C#N)C(=O)N2CCCC2)c2ccccc21`, 7.04% (inactive). Under `O=C(CN1C(=O)C2CCCCC2C1=O)Nc1nc(-c2ccc(F)cc2)cs1` (centres undefined) stands 12.1% (inactive); under `COc1ccc(Nc2ccccc2C(=O)O)cc1`, 31.6% (inactive); under `COc1ccc(Nc2cccc(Cl)c2)c(C(=O)O)c1`, 33.4% (inactive). The result for `COc1cc(/C=N/Nc2ccccn2)cc(OC)c1O` reads 29.8% (inactive). Consider `COc1ccc(/C=N/Nc2ccccn2)cc1O`, for which the inhibition is 36.9% (inactive). The result for `COc1ccc(/C=N/Nc2ccccn2)cc1OC` reads 9.61% (inactive); that for `COc1ccc(/C=N/Nc2cc(=O)n(C)c(=O)n2C)cc1OC`, 9.25% (inactive). The result for `COc1ccc(/C=N/Nc2nc(=O)[nH]nc2C)cc1OC` reads 13.7% (inactive); that for `COc1cc(/C=N/Nc2nc(C)cc(=O)[nH]2)ccc1O`, 35.4% (inactive); that for `Cn1c(N/N=C\c2cccc(O)c2)cc(=O)n(C)c1=O`, -5.57% (inactive). Take `COc1cc(/C=N/Nc2ccc(C(=O)O)cc2)ccc1O`: the inhibition is 29.4% (inactive). The result for `CC(=O)c1sc(NC(=O)COc2ccccc2)nc1C` reads 3.21% (inactive); that for `CC(C)CCNC(=O)C(=O)Nc1cc2c3c(c1)CCC(=O)N3CCC2`, -2.67% (inactive). `COC(=O)c1ccc(CNC(=O)C23CC4CC(CC(C4)C2)C3)cc1`: the inhibition was -3.62% (inactive). Under `CCCCc1oc2c(c(=O)c1C)C(=O)CC(c1ccccc1)C2` (centres undefined) stands 4.52% (inactive); under `CCC(=O)N1CCN(c2ccc(NC(=O)c3ccc(C#N)cc3F)cc2Cl)CC1`, 6.06% (inactive). The result for `CCc1ccc(NC(=O)C(=O)N/N=C(\C)CC(=O)Nc2ccccn2)cc1` reads 11.4% (inactive). Under `CCC(NC(=O)c1ccc(C#CC2(O)CCCCC2)cc1)C(=O)O` (centres undefined) stands 8.73% (inactive). In the case of `COc1cc(/C=N/Nc2ccccc2)ccc1O`, the inhibition was 27.7% (inactive).

In the case of `Oc1ccc(/C=N/NC2=NCCCCC2)cc1`, the inhibition is 25.1% (inactive). The result for `COc1ccc(/C=N/NC2=NCCCCC2)cc1` reads -2.48% (inactive); that for `COc1ccc(OC)c(/C=N/Nc2nncn2/N=C/c2cc(OC)ccc2OC)c1`, 12.7% (inactive); that for `COc1cccc2c(N/N=C/c3ccccc3)cc(C)nc12`, 4.18% (inactive). Under `CCc1nnc(N/N=C/c2ccc(O)c(OC)c2)n1N` stands 38% (inactive); under `COc1ccc(/C=N/Nc2cc(C)nc3c(C)cccc23)cc1`, 4.3% (inactive); under `COc1cc(/C=N/Nc2nn3cnnc3c3ccccc23)ccc1O`, 8.69% (inactive). On to `CCc1ccc(NC(=O)C2CCN(S(=O)(=O)c3ccc4c(c3)N(C(C)=O)CCO4)CC2)cc1`, for which the inhibition is -0.74% (inactive).

Regarding `Cc1ccc(S(=O)(=O)NCCCN2CCCC2)cc1`, the inhibition is 13.3% (inactive).

For the compound `c1ccc(CNc2nc3ccccc3n2CCN2CCOCC2)nc1`, the inhibition was 7.87% (inactive). The result for `Cc1ccc(NC(=O)c2nc[nH]c2C(=O)N2CCC(C)CC2)cc1` reads 9.16% (inactive). Consider `O=C(Cn1nc(-c2cccs2)ccc1=O)Nc1ccc(Br)cc1`, for which the inhibition is 3.47% (inactive). The result for `O=C1CC(C(=O)Nc2ccc(Cl)cc2[N+](=O)[O-])C2(CCCCC2)O1` (centres undefined) reads 6.86% (inactive). The result for `COc1ccccc1OCc1nn[nH]n1` reads 11.9% (inactive). Under `CCC1CCCCN1CCCNC(=O)c1cc2c(=O)[nH]c3ccccc3c2n1C` (centres undefined) stands 8.49% (inactive); under `O=C(Nc1c(Cl)cc(Cl)cc1-c1nc2ccccc2s1)c1ccc(Br)o1`, 6.8% (inactive). As for `COC(CN(C)C(=O)c1ccc(CS(=O)(=O)c2ccccc2C)o1)OC`, the inhibition is 6.06% (inactive).

Regarding `Cc1nnc(-c2ccccc2)c[n+]1[O-]`, the inhibition is 2.44% (inactive). Under `Oc1c(Br)cc(/C=N/n2c(-c3ccccc3)n[nH]c2=S)c(O)c1Br` stands 30.1% (inactive). `Oc1c(Br)cc(/C=N/n2c(-c3ccccc3)n[nH]c2=S)cc1Br`: the inhibition was 29.7% (inactive). The result for `CCOC(=O)N/N=C(/C)c1ccc(N2C(=O)C3CCCCC3C2=O)cc1` (centres undefined) reads 11.8% (inactive).
